# Laboratory results reported in paper PMC7862700, “An all-to-all approach to the identification of sequence-specific readers for epigenetic DNA modifications on cytosine”.
# Tests used:
# Experiment in all cases: DAPPL (digital affinity profiling via proximity ligation, sequencing); 10 mM Tris-HCl pH 7.5, 50 mM NaCl, 1 mM DTT, 4% glycerol, room temperature, 30 min; GST-TFs on glutathione beads, 16-mer random dsDNA library, 0.1% formaldehyde crosslink after washing; high values mean tight binding
# FEV = biological target: T1, FEV (Homo sapiens, UniProt Q99581 1-238); conditions: protein: recombinant; tags: N-terminal GST; dsDNA, one strand shown
# T1 sequence: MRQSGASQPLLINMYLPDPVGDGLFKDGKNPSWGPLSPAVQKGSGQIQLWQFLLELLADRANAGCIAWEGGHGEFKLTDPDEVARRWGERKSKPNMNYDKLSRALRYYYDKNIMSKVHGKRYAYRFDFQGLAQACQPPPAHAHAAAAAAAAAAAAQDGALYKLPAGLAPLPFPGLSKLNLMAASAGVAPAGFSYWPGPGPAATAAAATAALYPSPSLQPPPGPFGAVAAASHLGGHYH
# How it was run: (§1)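 After expression in yeast as GST fusions, human transcription factors were bound to glutathione beads, DNA-barcoded and mixed with a tag-only sample. The pools were incubated with 200 nmole of a 16-mer random double-stranded DNA library in Tris/NaCl/DTT/glycerol buffer (30 min, room temperature), washed and crosslinked with 0.1% formaldehyde. Proximity ligation with BsaI/T4 ligase ran for 1 h at 37 °C, before PCR amplification and sequencing on an Illumina NextSeq500. Binding signal is a hexamer's read frequency for a factor divided by its frequency for the tag-only sample.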
# ETV5 = ETV5 (Homo sapiens, UniProt P41161 1-510); conditions: protein: recombinant; tags: N-terminal GST; dsDNA, one strand shown
# How it was run: as §1
# HSF1 = HSF1 (Homo sapiens, UniProt Q00613 1-529); conditions: protein: recombinant; tags: N-terminal GST; chain copies: 3; dsDNA, one strand shown
# How it was run: as §1
# SPIC = biological target: T2, SPIC (Homo sapiens, UniProt Q8N5J4 1-248); conditions: protein: recombinant; tags: N-terminal GST; dsDNA, one strand shown
# T2 sequence: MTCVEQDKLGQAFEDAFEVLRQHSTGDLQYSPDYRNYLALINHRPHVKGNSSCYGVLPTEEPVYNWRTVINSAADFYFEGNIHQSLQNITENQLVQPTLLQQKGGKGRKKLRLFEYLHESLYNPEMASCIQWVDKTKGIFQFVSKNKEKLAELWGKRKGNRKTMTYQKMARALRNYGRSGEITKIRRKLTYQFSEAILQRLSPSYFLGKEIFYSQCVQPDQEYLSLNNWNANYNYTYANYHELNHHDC
# How it was run: as §1
# ELF4 = ELF4 (Homo sapiens, UniProt Q99607 1-663); conditions: protein: recombinant; tags: N-terminal GST; dsDNA, one strand shown
# How it was run: as §1
# ELK4 = biological target: T3, ELK4 (Homo sapiens, UniProt P28324-2 1-405); conditions: protein: recombinant; tags: N-terminal GST; dsDNA, one strand shown
# T3 sequence: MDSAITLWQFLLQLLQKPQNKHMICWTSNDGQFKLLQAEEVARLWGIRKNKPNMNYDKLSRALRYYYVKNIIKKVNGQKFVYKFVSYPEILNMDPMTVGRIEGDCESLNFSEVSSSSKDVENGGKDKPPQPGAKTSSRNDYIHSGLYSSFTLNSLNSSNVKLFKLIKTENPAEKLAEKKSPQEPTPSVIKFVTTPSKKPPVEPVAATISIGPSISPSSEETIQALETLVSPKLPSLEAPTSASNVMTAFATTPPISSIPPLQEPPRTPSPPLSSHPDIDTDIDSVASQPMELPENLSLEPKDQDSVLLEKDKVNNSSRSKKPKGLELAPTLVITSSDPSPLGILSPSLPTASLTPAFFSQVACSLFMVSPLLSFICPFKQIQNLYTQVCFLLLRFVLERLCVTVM
# How it was run: as §1
# ETV2 = biological target: T4, ETV2 (Homo sapiens, UniProt O00321 1-342); conditions: protein: recombinant; tags: N-terminal GST; dsDNA, one strand shown
# T4 sequence: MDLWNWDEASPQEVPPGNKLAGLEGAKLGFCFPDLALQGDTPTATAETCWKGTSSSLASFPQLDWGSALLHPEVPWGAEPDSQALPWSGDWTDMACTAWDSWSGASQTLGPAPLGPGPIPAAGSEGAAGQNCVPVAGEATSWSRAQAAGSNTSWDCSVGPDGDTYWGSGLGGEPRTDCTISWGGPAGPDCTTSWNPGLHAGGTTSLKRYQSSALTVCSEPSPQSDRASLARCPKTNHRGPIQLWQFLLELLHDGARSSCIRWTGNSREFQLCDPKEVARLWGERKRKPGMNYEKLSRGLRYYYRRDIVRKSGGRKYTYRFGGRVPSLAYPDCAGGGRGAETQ
# How it was run: as §1
# ELF3 = biological target: T5, ELF3 (Homo sapiens, UniProt P78545 1-371); conditions: protein: recombinant; tags: N-terminal GST; dsDNA, one strand shown
# T5 sequence: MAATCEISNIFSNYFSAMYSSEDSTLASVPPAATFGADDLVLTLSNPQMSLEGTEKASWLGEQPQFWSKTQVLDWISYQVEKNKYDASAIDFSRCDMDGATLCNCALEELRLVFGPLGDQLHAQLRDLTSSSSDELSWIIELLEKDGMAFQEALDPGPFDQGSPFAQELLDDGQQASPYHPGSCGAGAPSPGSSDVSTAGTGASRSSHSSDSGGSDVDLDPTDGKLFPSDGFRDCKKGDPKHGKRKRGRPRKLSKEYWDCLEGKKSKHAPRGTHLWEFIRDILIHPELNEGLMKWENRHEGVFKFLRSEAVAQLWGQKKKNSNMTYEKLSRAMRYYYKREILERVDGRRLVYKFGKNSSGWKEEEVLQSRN
# How it was run: as §1
# CRX = CRX (Homo sapiens, UniProt O43186 1-299); conditions: protein: recombinant; tags: N-terminal GST; dsDNA, one strand shown
# How it was run: as §1
# ETV1 = ETV1 (Homo sapiens, UniProt P50549 1-477); conditions: protein: recombinant; tags: N-terminal GST; dsDNA, one strand shown
# How it was run: as §1
# ERF = biological target: T6, ERF (Homo sapiens, UniProt P50548 1-548); conditions: protein: recombinant; tags: N-terminal GST; dsDNA, one strand shown
# T6 sequence: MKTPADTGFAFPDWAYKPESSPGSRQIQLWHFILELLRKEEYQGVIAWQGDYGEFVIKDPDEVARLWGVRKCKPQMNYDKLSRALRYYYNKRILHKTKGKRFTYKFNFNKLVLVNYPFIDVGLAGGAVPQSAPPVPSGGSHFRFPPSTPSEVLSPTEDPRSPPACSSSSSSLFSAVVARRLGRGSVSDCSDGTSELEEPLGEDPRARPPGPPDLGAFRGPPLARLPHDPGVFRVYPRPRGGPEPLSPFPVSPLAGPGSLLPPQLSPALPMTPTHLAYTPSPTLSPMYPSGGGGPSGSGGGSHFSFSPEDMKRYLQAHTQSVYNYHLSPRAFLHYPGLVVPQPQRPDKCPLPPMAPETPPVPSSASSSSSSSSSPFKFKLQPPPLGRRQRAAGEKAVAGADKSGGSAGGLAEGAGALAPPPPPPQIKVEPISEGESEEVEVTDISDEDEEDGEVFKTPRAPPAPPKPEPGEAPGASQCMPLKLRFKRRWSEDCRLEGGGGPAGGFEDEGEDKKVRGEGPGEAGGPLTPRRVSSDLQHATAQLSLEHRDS
# How it was run: as §1
# ETV3L = biological target: T7, ETV3L (Homo sapiens, UniProt Q6ZN32 1-361); conditions: protein: recombinant; tags: N-terminal GST; dsDNA, one strand shown
# T7 sequence: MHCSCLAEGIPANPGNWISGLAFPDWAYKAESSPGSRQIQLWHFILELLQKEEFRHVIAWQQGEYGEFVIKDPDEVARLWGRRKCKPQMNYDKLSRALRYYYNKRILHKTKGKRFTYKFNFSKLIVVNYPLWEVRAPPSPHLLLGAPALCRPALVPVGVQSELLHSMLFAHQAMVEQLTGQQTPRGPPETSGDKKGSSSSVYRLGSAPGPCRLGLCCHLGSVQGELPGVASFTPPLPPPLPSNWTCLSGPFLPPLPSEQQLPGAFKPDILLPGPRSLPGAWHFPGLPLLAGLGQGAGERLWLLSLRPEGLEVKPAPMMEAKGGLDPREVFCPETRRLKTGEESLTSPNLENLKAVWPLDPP
# How it was run: as §1
# ETS2 = biological target: T8, ETS2 (Homo sapiens, UniProt P15036 1-469); conditions: protein: recombinant; tags: N-terminal GST; dsDNA, one strand shown
# T8 sequence: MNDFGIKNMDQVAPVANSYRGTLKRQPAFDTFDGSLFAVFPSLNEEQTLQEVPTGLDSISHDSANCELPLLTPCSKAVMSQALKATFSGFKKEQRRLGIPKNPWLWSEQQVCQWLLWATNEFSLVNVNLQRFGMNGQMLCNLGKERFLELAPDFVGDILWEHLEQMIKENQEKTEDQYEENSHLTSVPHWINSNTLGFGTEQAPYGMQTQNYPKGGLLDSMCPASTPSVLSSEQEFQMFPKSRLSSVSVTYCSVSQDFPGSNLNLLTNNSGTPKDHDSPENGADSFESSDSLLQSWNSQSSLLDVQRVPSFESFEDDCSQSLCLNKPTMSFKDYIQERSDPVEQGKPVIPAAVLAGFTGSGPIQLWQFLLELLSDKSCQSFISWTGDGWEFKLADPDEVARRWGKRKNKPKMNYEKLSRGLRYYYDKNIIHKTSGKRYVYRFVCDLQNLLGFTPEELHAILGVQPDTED
# How it was run: as §1
# SPDEF = biological target: T9, SPDEF (Homo sapiens, UniProt O95238 1-335); conditions: protein: recombinant; tags: N-terminal GST; dsDNA, one strand shown
# T9 sequence: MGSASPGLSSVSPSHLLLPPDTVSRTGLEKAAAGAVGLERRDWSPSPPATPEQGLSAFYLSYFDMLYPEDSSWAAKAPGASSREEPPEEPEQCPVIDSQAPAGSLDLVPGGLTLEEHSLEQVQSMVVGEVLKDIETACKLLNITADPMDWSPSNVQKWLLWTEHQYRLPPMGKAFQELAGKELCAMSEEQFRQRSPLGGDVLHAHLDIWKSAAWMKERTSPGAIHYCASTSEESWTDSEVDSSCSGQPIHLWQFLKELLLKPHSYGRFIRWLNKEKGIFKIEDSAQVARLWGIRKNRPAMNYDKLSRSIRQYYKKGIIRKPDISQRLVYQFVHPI
# How it was run: as §1
# ETV7 = biological target: T10, ETV7 (Homo sapiens, UniProt Q9Y603 1-341); conditions: protein: recombinant; tags: N-terminal GST; dsDNA, one strand shown
# T10 sequence: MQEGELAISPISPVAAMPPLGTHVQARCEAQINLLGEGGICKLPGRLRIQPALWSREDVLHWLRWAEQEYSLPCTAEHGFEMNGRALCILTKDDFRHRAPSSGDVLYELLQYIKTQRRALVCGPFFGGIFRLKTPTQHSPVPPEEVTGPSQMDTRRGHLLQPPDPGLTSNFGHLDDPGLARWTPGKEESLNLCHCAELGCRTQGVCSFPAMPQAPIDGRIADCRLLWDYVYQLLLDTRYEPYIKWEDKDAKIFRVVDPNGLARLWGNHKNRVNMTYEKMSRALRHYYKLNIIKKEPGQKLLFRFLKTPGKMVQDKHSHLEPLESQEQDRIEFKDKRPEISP
# How it was run: as §1
# ELF5 = biological target: T11, ELF5 (Homo sapiens, UniProt Q9UKW6-2 1-255); conditions: protein: recombinant; tags: N-terminal GST; dsDNA, one strand shown
# T11 sequence: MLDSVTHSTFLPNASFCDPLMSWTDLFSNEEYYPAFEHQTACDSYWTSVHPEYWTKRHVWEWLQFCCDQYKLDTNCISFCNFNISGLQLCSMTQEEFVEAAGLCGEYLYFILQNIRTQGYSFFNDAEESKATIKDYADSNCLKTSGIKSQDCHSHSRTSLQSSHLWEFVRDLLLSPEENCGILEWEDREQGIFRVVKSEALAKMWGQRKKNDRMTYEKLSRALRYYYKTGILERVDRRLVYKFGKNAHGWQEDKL
# How it was run: as §1
# ETV3 = biological target: T12, ETV3 (Homo sapiens, UniProt P41162-2 1-143); conditions: protein: recombinant; tags: N-terminal GST; dsDNA, one strand shown
# T12 sequence: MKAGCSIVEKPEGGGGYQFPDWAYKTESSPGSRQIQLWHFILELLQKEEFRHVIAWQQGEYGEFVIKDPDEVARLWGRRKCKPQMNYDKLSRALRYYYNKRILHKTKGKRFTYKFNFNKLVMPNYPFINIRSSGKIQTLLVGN
# How it was run: as §1
# ETV6 = ETV6 (Homo sapiens, UniProt P41212 1-452); conditions: protein: recombinant; tags: N-terminal GST; dsDNA, one strand shown
# How it was run: as §1
# ETV5, sequence (P41161 whole entry): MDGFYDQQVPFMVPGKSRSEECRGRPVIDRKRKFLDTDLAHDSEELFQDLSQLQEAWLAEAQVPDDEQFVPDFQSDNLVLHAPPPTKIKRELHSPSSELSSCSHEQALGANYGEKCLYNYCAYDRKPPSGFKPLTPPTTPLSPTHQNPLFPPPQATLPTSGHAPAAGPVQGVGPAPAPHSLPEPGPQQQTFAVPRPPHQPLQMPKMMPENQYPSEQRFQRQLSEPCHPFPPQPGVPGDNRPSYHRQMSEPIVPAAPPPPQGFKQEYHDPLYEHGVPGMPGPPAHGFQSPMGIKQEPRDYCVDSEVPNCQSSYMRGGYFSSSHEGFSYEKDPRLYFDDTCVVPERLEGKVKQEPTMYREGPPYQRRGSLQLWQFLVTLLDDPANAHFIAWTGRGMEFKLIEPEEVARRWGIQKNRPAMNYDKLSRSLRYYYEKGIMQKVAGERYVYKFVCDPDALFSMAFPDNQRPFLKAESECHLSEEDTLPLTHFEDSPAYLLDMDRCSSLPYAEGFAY
# ELF4, sequence (Q99607 whole entry): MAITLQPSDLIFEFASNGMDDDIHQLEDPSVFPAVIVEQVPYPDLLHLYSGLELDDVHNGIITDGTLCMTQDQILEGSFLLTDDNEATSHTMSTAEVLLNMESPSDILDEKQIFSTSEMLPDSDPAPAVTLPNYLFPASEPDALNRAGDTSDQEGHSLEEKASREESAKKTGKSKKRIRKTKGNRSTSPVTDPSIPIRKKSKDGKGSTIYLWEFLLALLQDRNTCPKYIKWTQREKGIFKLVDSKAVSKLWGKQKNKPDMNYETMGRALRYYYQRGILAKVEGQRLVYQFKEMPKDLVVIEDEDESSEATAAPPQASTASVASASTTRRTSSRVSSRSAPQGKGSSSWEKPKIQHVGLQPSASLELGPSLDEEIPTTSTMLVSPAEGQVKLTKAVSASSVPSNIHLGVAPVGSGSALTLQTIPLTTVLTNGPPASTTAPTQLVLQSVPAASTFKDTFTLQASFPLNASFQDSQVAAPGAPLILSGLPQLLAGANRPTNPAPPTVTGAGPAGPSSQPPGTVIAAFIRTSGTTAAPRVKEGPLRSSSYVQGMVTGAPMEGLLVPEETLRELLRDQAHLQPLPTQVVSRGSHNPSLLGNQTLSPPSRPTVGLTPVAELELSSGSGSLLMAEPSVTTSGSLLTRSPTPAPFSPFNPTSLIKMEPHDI
# CRX, sequence (O43186 whole entry): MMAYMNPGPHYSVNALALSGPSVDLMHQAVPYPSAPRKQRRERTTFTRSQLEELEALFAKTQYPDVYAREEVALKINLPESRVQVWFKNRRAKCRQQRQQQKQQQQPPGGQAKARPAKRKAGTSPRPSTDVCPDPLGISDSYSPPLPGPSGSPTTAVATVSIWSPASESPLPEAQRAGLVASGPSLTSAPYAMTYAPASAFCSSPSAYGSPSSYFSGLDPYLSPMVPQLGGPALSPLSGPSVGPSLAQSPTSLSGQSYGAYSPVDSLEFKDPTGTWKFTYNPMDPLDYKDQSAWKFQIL
# HSF1, sequence (Q00613 whole entry): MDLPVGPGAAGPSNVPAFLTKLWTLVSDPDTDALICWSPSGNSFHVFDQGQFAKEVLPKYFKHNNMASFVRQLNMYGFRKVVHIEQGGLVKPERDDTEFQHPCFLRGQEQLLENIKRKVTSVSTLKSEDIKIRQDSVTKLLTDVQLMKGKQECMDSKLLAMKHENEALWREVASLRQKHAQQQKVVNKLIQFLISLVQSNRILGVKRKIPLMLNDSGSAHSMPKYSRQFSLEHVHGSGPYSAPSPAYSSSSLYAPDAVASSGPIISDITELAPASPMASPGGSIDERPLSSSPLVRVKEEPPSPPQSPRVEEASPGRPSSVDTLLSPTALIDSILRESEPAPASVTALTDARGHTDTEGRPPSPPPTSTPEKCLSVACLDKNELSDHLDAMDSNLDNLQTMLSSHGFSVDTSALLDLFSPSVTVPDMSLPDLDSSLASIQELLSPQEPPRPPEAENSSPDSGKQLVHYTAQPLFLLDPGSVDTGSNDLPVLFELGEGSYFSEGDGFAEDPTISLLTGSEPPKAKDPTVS
# ETV6, sequence (P41212 whole entry): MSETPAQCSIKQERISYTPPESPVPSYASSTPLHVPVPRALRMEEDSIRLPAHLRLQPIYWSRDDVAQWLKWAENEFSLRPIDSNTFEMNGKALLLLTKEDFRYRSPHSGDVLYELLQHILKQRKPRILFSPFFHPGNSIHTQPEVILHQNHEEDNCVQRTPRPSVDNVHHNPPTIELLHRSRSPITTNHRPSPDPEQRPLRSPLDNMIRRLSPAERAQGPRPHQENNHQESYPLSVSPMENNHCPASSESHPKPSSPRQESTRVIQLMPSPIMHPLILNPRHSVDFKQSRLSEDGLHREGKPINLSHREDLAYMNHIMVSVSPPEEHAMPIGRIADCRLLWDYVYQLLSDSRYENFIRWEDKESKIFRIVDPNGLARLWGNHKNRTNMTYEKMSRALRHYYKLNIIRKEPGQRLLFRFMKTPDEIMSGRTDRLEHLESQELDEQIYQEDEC
# ETV1, sequence (P50549 whole entry): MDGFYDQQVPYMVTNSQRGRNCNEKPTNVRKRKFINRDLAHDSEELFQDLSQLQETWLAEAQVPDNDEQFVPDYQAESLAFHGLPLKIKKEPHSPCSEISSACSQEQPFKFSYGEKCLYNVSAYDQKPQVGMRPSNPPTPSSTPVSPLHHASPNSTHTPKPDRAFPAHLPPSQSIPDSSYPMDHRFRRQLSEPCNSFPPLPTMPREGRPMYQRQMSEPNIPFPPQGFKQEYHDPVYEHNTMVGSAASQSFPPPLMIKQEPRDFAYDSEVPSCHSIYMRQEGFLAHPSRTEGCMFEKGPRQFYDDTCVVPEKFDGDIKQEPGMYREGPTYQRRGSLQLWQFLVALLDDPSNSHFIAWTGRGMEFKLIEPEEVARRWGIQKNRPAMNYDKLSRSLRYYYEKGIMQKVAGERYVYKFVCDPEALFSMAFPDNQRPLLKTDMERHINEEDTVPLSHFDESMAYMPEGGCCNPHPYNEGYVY
sequence,measurement,setting,value
TCACGT,binding signal,FEV,"1.19 fold enrichment (6-mer frequency, TF over GST control)"
same,binding signal,ETV5,"1.24 fold enrichment (6-mer frequency, TF over GST control)"
same,binding signal,HSF1,"1.13 fold enrichment (6-mer frequency, TF over GST control)"
same,binding signal,SPIC,"1.19 fold enrichment (6-mer frequency, TF over GST control)"
same,binding signal,ELF4,"1.23 fold enrichment (6-mer frequency, TF over GST control)"
same,binding signal,ELK4,"1.27 fold enrichment (6-mer frequency, TF over GST control)"
same,binding signal,ETV2,"1.02 fold enrichment (6-mer frequency, TF over GST control)"
same,binding signal,ELF3,"1.01 fold enrichment (6-mer frequency, TF over GST control)"
same,binding signal,CRX,"1.15 fold enrichment (6-mer frequency, TF over GST control)"
same,binding signal,ETV1,"1.26 fold enrichment (6-mer frequency, TF over GST control)"
same,binding signal,ERF,"1.28 fold enrichment (6-mer frequency, TF over GST control)"
same,binding signal,ETV3L,"1.22 fold enrichment (6-mer frequency, TF over GST control)"
same,binding signal,ETS2,"1.2 fold enrichment (6-mer frequency, TF over GST control)"
same,binding signal,SPDEF,"1.15 fold enrichment (6-mer frequency, TF over GST control)"
same,binding signal,ETV7,"1.22 fold enrichment (6-mer frequency, TF over GST control)"
same,binding signal,ELF5,"1.19 fold enrichment (6-mer frequency, TF over GST control)"
same,binding signal,ETV3,"1.19 fold enrichment (6-mer frequency, TF over GST control)"
same,binding signal,ETV6,"1.24 fold enrichment (6-mer frequency, TF over GST control)"
